Rows were chosen to be rich in hits. Some 1.7% of all compounds tested hit in one or more screens of this group.
GLP-1R inv ag: qHTS of GLP-1 Receptor Inverse Agonists (Inhibition Mode); Glucagon-like peptide 1 receptor (Homo sapiens), P43220; HEK293 GLP-1R CRE-luciferase, luminescence, 24 h; GLP-1R form is constitutively active; Potency, µM (highest dose often 38.3 µM), for inactives: top-dose activity change, negative = inhibition, hits mostly inhibitors; actives 1.6% (n = 410,000); note: % is set by controls: 0 for no effect and ±100 for the full control effect; nearly all actives have a fitted effect of over 55% in size
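Luminescence readout: a drop in cAMP-driven luciferase signal flags inverse agonism at a constitutively active GLP-1R stably expressed in HEK293. Compound exposure lasted 24 hr at 37 deg C, 5% CO2.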
GLP1R ag: qHTS of GLP-1 Receptor Agonists. Glucagon-like peptide 1 receptor (Homo sapiens), P43220. HEK293 GLP-1R CRE-luciferase, luminescence, 4-6 h; cells express a hypersensitive GLP-1R form. Potency, µM (highest dose often 45.6 µM), without a hit: at the highest dose activation, most hits filed as activators. actives 0.007% (n = 380,000). AID 624172, 2012; note: % of control where 0% means no effect
PTHR1 agonist: qHTS for PTHR1 Agonists: Primary Screen. Parathyroid hormone/parathyroid hormone-related peptide receptor (Homo sapiens), Q03431. HEK293 GP2 PTHR1 cells, GloSensor cAMP luminescence, 1 h. Potency, µM (titrated, usually from 115 µM), for inactives: top-dose activation, hits mostly activators. actives 0.075% (n = 410,000); note: nearly all actives have a fitted effect of over 55% in size
Target sequence (Q03431 whole entry, looked up): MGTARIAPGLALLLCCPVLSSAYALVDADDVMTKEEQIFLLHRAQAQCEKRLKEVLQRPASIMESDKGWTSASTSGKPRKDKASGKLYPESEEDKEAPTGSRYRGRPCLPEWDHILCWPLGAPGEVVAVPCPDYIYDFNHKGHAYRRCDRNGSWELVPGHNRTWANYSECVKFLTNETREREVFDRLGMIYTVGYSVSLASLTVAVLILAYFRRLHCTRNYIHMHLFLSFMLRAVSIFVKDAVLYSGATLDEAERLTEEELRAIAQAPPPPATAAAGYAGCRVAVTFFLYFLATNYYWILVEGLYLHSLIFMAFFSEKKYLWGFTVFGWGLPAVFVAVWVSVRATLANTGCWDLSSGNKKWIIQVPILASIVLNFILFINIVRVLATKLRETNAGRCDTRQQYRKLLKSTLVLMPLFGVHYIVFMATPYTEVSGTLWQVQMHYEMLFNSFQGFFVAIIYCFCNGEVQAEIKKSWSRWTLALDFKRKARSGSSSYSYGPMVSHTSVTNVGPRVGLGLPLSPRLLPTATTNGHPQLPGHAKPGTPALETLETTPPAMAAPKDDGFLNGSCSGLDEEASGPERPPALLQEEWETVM
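HEK-293-derived GP2 cells expressing PTHR1 and a GloSensor cAMP reporter, 3,000/well, plated overnight, given luciferin plus IBMX (each 0.5 mM as added) for 1 h at 37 °C, then compound for 1 h at 37 °C. Luminescence was read after 15 min at room temperature.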
HEK293 tox: qHTS of GLP-1 Receptor Inverse Agonists: Cytotox Screen; HEK293 cAMP-luciferase reporter cells, luminescence, 24 h; Potency, µM (highest dose often 38.3 µM), for inactives: at the top dose activity change, negative = inhibition, actives largely listed as inhibitors; actives 0.13% (n = 410,000); AID 624418, 2012;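 note: loss of luciferase light is scored as toxicity; % is set by controls: 0 for no effect and ±100 for the full control effect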
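Compound-treated cells are incubated 24 hr at 37 deg C under 5% CO2 after a 12 hour attachment period, then luciferase detection reagent is added and luminescence is measured following 12 min at room temperature; lowered signal indicates toxicity.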
Numbers without * were called inactive; i = inactive; ? = inconclusive; . = not tested or not shown; [ ] = remark or other dose. Calls come from the whole dose curve; as a rule, active = well fitted curve in the direction sought with a large enough effect; inconclusive = small, poorly fitted or top-dose-only effect, or another doubt; inactive = no such curve, though single readings can be large; an effect the other way counts as inactive or inconclusive. Potency is the fitted concentration of half-maximal effect.

SMILES	GLP-1R inv ag	GLP1R ag	PTHR1 agonist	HEK293 tox
O=C(Nc1cccc(C(F)(F)F)c1)c1ccc(F)c(S(=O)(=O)N2CCc3ccccc3C2)c1	?	.	-88.2%	-13.3%
CC(=O)c1ccc(OCC(O)CN(C)CCOc2ccc(Br)cc2)cc1 (stereo unspecified)	10µM*	-0.3%	-17.8%	9.9%
CCOc1ccccc1C(=O)N(Cc1cccs1)c1ccc(Cl)cc1	12.6µM*	.	-27.7%	-3.7%
Cc1ccc(C)c(-c2nn(CC(=O)Nc3cc(F)ccc3F)c(=O)c3c2CCCC3)c1	?	.	-21.1%	-3.7%
Cc1cccn2c(=O)c(C(=O)NCCc3ccccc3)c(O)nc12	?	.	-1.7%	0.7%
O=C(CCCN1CCN(c2ccc(F)cc2)CC1)NC1c2ccccc2CSc2ccccc21 (stereo unspecified)	.	7.3%	.	.
COc1ccc(N(Cc2cccs2)C(=O)COc2ccc(C(C)C)cc2)cc1	?	.	-42.8%	?
CN(C)N(Cc1ccccc1)C(=O)C(O)(c1ccccc1)c1ccccc1	12.6µM*	-0.7%	i	-3.8%
Oc1ccc(/C=N/Nc2ccccc2)cc1	?	4.2%	i	-1.1%
O=C(CSc1oc(-c2ccco2)nc1S(=O)(=O)c1ccc(Br)cc1)c1ccc(Cl)cc1	?	.	-2.4%	11.7%
C=CCN(CC=C)C(=S)NC(=O)/C=C/c1ccc(C)cc1	0.5%	13.6%	i	-1.6%
O=C(CCC(=O)N/N=C/c1ccco1)N/N=C/c1ccco1	1.4%	0.3%	i	1.9%
CS(=O)(=O)c1ccc2nnn(OCC(=O)Nc3ccc(Br)cc3Br)c2c1	10µM*	4.1%	-65.8%	-6.3%
O=C(NC1CC(=O)N(c2ccc(F)cc2)C1)C1CC1 (stereo unspecified)	10.6%	.	i	1.5%
CCn1c(=O)cc(SCC(=O)NCCc2cc(OC)ccc2OC)c2ccccc21	5.4%	-0.2%	-18.4%	-3.9%
Cc1cccc(N(C)C(CNS(=O)(=O)c2ccccc2)c2ccccc2)c1 (stereo unspecified)	10µM*	.	-30.2%	3.9%
CCOc1ccc(CNC(=O)c2cnc3sc(N4CCOCC4)nn3c2=O)cc1OC	27.2%	.	?	-1.6%
CCCCNc1c(-c2cccc(-c3ccc(OC)cc3)c2)nc2cc(C)ccn12	11.2µM*	-8.9%	-93.0%	2.3%
CCOc1ccc(CN2C(=O)c3ccccc3Sc3ccc(C(=O)NC4CCC(C)CC4)cc32)cc1 (stereo unspecified)	-3.3%	-0.8%	6.1%	5.6%
N/C(CCS(=O)(=O)c1ccc(Cl)cc1)=N\OC(=O)c1ccccc1C(F)(F)F	?	30.9%	-22.9%	10µM*
Cc1ccc(S(=O)(=O)N(C)c2ccc(C(=O)NCC(c3ccco3)N(C)C)cc2)cc1 (stereo unspecified)	7.08µM*	-2.9%	-2.7%	-16.1%
CC[C@@H]1C(c2ccccc2)=NN(c2ccc(Br)cc2)[C@H]1C(=O)N1CCOC1=O	?	1.0%	-43.1%	49.8%
CC1CCCN(CCCNC(=O)c2cc3c(s2)-c2ccccc2OC3)C1 (stereo unspecified)	8.91µM*	16.1%	-3.2%	-9.5%
O=C(CC1SC(=Nc2ccc(OC(F)F)cc2)N(CCN2CCOCC2)C1=O)Nc1ccccc1 (stereo unspecified)	10µM*	8.0%	i	-8.5%
COC(=O)c1cc(NC(=O)c2cc(-c3ccccc3Cl)oc2C(F)(F)F)ccc1N1CCOCC1	3.98µM*	13.2%	-25.0%	-28.8%
SMILES	GLP-1R inv ag	GLP1R ag	PTHR1 agonist	HEK293 tox
COc1ccc(C(C(=O)NC2CCCC2)N(C(=O)c2ccoc2C)c2ccc(C)c(C)c2)cc1 (stereo unspecified)	10µM*	9.4%	i	-7.5%
Cc1ccc(S(=O)(=O)NCc2c(Cl)cccc2Oc2ccccc2)cc1	?	4.8%	-15.3%	1.2%
Cc1ccc(C)c(N2CCN(c3c(CN4CCCC4)c(=O)oc4ccccc34)CC2)c1	-0.4%	.	1.3%	1.4%
CCc1cccc(N2C(=O)CSC23C(=O)N(Cc2ccccc2F)c2ccccc23)c1 (stereo unspecified)	?	0.6%	-32.2%	-25.4%
Cc1cccc(NNC(=S)Nc2c(C)cccc2C)c1	3.16µM*	8.7%	i	?
Brc1ccccc1OCCOc1cccc2cccnc12	-0.7%	6.4%	-10.4%	-6.7%
Cn1c(CNc2ccc(Cl)cc2)nnc1SCCN1CCCCC1	3.98µM*	-13.4%	i	-10.1%
CC(=O)N1CCc2c(sc3c2c(=O)n(CCc2ccccc2)c(=O)n3CC(=O)Nc2ccc(C)c(F)c2)C1	9.7%	-0.6%	-4.9%	0.4%
COc1ccc(C(=O)N(CCc2ccccc2)Cc2ccccc2)c(OC)n1	5.62µM*	15.1%	i	6.7%
O=C(c1nn(Cc2ccccc2)c(=O)c2ccccc12)N1CCN(C/C=C/c2ccccc2)CC1	7.94µM*	15.0%	-12.2%[57.5 µM]	-17.9%
COc1cc(NC(=O)CSc2nc3nc(C)c(Cc4ccc(C)cc4)c(C)n3n2)cc(OC)c1	-10.8%	.	-75.9%	-9.1%
Clc1ccc(-c2cc(CN3CCCCC3)no2)cc1Cl	10µM*	16.0%	-19.6%	1.7%
O=C(CCc1ccccc1)NNC(=O)c1cc(Cl)ccc1O	-29.1%	-0.5%	-6.0%	-11.7%
CCN(Cc1cc(=O)oc2cc(C)ccc12)c1ccccc1	10µM*	7.1%	-23.5%	1.1%
CSc1ccc(CNC(=O)c2sc3ncnc(N(C)C4CCCCC4)c3c2C)cc1	?	.	-11.7%	-5.3%
Cc1ccc(SCCCCN2CCOCC2)cc1	-24.3%	-1.7%	-21.6%	-1.0%
Cc1ccc(OCCCNCCO)c(Br)c1	3.98µM*	-7.0%	i	?
Cc1ccc(C)c(NC(=O)Cn2c(=O)n(CC(=O)NCCc3ccccc3)c(=O)c3ccccc32)c1	3.0%	-1.9%	-7.4%	-0.3%
Clc1ccc(OCCOCCN2CCc3ccccc3C2)c(Cl)c1	11.2µM*	10.5%	-15.8%	?
O=C(Cc1ccc(F)cc1)Nc1ccccc1N1CCCC1	?	-1.6%	i	19.7%
NC1=NC[C@H](Cc2ccc(O)cc2)N1CCc1cccc(F)c1	6.5%	-4.2%	i	1.6%
